# Values joined by “and” are separate entries in the source; they are usually repeats but may differ in a detail not shown here. Identical values can stand only once. Inconclusive results are not listed. A structure can be active in one record and inactive in another. Active and inactive are the calls of the source. Rule for the calls, unless noted: active = hit-call score of the fitted dose curve at least 0.9, where 1 is the maximum; inconclusive = response in the unintended direction; inactive = score below 0.9.
# How the values were obtained:
# [1] = target: human Dopamine Transporter (DAT), SLC6A3 (gene 6531) (UniProt Q01959); test: NVS_TR_hDAT: NovaScreen (NVS) Transporter Assay for human Dopamine Transporter (DAT) (AID 2283374);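 note: activity means loss of bound radioligand signal relative to DMSO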
# human Dopamine Transporter (DAT), SLC6A3 (gene 6531), sequence (Q01959 whole entry, looked up): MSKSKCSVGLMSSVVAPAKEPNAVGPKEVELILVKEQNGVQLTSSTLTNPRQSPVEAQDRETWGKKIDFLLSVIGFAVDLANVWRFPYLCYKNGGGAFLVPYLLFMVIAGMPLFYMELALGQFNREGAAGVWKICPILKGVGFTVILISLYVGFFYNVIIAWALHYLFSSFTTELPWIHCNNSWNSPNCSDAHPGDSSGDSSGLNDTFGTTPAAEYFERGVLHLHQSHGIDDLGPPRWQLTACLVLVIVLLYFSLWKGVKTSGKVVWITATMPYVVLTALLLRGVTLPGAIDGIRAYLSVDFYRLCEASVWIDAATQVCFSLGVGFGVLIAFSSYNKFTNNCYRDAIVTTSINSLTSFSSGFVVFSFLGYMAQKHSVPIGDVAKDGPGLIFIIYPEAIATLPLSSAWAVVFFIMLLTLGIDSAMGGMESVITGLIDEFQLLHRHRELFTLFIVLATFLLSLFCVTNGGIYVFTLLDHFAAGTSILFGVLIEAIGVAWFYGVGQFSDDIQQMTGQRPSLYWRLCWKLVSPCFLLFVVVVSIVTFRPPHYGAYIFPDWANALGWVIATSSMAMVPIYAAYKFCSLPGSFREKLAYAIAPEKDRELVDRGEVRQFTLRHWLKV
# In short: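 Duplicate single-point screening at 25 uM preceded concentration-series follow-up of actives. Binding was measured by competitive displacement of a radioligand from DAT protein, filter-counted by scintillation 1 h after dosing. Decrease relative to DMSO taken as activity.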
# [2] = target: Estrogen receptor (Homo sapiens) (UniProt P03372); test: OT_ERa_GFPERaERE_0480: Odyssey Thera (OT) 8-hour HeLa Transcription Induction Assay for Estrogen Receptor (AID 2283381; active = hit-call score of the fitted dose curve at least 0.9, where 1 is the maximum; inactive = score below 0.9)
# Estrogen receptor (Homo sapiens), sequence (P03372 whole entry, looked up): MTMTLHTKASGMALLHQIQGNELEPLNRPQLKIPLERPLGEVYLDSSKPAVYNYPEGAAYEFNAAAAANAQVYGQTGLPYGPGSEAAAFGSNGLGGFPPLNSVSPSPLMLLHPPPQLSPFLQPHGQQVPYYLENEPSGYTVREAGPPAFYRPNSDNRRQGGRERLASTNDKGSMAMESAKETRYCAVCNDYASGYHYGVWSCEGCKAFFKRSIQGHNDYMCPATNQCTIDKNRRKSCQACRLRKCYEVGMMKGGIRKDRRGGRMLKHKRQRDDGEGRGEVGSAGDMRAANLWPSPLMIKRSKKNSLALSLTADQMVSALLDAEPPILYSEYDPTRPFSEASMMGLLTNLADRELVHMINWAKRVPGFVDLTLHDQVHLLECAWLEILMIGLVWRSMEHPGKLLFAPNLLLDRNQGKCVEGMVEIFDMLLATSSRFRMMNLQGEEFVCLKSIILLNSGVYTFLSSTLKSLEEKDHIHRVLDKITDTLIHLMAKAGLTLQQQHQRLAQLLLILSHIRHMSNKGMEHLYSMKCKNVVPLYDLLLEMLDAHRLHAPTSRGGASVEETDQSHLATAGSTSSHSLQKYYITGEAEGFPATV
# In short: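 GFP-ERE reporter, HeLa, 8 h exposure. Readout: fluorescence microscopy, high-content image analysis. Fit direction positive vs DMSO negative control.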
# [3] = target: Estrogen receptor (Homo sapiens) (UniProt P03372); test: OT_ERa_GFPERaERE_0120: Odyssey Thera (OT) 2-hour HeLa Transcription Induction Assay for Estrogen Receptor (AID 2283382)
# In short: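 Fluorescence microscopy read-out: inducible fluorescent protein reporter in HeLa cells, imaged 2 h post-dose. Signal increase over DMSO negative control fitted as single primary endpoint via high content image analysis.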
# [4] = target: Bile acid receptor (Homo sapiens) (UniProt Q96RI1); test: OT_FXR_FXRSRC1_0480: Odyssey Thera (OT) 8-hour HEK293T Protein-Complementation Assay for Farnesoid X receptor/SRC-1 Co-activator (AID 2283383)
# Bile acid receptor (Homo sapiens), sequence (Q96RI1 whole entry, looked up, the tested form may be a part): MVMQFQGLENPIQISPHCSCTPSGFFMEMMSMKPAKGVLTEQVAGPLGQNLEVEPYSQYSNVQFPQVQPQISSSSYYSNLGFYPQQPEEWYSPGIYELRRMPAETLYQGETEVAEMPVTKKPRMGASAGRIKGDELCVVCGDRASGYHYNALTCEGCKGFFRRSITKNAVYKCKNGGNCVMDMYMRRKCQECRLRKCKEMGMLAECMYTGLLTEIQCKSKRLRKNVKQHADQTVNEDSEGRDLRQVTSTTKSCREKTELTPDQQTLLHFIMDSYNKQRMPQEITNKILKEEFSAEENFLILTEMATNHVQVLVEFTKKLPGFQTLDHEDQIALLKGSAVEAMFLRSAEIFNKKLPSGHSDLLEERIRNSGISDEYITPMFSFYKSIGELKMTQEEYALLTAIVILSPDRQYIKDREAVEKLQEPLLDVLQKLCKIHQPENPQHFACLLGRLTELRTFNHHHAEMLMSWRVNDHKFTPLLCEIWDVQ
# In short: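 Fluorescence intensity read-out, 8 h post-dose, HEK293T protein-fragment complementation; FXR bait and SRC-1 prey each linked to reporter fragments. Activity scored as signal increase over DMSO negative control.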
# [5] = target: Agonist Androgen Response Element (ARE), AR (gene 367) (UniProt P10275); test: OT_AR_ARELUC_AG_1440: Odyssey Thera (OT) 24-hour CHO-K1 Luciferase Assay for Agonist Androgen Response Element (ARE) (AID 2283379)
# Agonist Androgen Response Element (ARE), AR (gene 367), sequence (P10275 whole entry, looked up): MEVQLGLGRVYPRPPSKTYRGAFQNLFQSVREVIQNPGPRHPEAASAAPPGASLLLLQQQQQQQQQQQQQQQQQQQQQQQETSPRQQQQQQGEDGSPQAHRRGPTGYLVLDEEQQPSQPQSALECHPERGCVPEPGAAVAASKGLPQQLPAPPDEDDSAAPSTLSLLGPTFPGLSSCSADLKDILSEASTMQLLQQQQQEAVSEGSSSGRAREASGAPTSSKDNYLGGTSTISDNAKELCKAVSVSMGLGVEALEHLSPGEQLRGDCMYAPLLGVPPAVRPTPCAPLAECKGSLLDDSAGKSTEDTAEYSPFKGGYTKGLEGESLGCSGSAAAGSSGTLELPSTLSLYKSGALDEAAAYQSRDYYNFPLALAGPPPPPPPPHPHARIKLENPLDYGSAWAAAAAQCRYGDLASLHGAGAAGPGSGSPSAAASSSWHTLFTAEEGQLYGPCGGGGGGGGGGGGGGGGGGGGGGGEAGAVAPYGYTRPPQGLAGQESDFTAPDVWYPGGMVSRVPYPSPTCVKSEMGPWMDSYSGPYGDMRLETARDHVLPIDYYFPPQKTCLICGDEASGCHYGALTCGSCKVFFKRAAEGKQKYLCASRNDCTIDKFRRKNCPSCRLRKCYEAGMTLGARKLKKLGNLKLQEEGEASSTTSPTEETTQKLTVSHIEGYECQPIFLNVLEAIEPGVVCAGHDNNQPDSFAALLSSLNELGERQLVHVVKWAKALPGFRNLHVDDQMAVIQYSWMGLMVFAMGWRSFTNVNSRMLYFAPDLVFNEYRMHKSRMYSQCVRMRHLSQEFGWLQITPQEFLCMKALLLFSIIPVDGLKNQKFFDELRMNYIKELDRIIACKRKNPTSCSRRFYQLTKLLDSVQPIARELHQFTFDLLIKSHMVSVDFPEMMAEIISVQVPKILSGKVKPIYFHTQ
# In short: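 Readout: luciferase bioluminescence from CHO-K1 ARE-luc cells, measured 24 h post-dosing; agonism = increased mean luminescence vs DMSO controls, fitted in positive direction.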
# [6] = target: Estrogen receptor beta (Homo sapiens) (UniProt Q92731); test: OT_ER_ERbERb_1440: Odyssey Thera (OT) 24-hour HEK293T Protein-Complementation Assay for Estrogen Receptor-beta/-beta Homodimer (AID 2283380);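 note: fluorescence gain from ER beta LBD homodimer complementation read by laser scanning cytometry; scored as signal increase over DMSO baseline for both agonists and antagonists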
# Estrogen receptor beta (Homo sapiens), sequence (Q92731 whole entry, looked up, the tested form may be a part): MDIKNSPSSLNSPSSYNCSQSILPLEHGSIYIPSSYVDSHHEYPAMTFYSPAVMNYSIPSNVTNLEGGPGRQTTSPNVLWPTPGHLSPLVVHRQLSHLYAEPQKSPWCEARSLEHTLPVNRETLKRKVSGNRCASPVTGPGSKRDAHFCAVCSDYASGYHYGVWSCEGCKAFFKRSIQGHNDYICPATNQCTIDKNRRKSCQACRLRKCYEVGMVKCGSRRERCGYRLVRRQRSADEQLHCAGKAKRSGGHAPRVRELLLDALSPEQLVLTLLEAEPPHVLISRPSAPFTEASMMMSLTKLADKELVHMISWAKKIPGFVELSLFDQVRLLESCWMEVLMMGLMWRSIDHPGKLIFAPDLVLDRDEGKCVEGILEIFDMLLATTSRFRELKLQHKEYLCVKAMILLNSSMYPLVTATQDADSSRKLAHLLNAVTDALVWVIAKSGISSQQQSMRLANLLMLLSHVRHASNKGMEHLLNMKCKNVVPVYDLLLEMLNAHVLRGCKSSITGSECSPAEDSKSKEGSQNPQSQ
# In short: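 Fluorescence increase, nuclear for agonists or whole-cell for antagonists, relative to DMSO vehicle, quantified by laser scanning cytometer after fixation and Draq5 staining. Readout from 24 h treatment of HEK293T cells carrying complementation-paired ER beta LBD (aa 310-547).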
# [7] = target: human Norepinephrine Transporter (NET), SLC6A2 (gene 6530) (UniProt P23975); test: NVS_TR_hNET: NovaScreen (NVS) Transporter Assay for human Norepinephrine Transporter (NET) (AID 2283377);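 note: cell-free membrane protein extracted from CHO cells expressing human NET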;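 for AC50: displacement of radioligand from human NET seen as loss of scintillation signal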
# human Norepinephrine Transporter (NET), SLC6A2 (gene 6530), sequence (P23975 whole entry, looked up): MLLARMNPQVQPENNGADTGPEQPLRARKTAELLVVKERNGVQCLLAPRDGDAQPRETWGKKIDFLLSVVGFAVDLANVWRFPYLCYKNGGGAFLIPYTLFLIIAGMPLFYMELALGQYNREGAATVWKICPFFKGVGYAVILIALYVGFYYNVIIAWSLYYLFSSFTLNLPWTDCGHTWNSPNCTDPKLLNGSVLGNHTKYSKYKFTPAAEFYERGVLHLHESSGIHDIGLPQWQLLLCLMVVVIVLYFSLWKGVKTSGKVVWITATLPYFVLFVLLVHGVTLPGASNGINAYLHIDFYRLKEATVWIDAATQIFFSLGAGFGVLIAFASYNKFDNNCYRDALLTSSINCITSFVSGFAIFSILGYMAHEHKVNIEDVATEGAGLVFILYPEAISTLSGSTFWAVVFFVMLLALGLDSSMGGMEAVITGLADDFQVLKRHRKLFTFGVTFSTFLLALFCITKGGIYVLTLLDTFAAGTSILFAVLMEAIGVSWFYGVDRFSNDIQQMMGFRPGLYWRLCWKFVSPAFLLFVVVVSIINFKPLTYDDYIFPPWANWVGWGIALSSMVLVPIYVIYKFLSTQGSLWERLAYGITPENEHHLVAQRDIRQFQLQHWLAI
# In short: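 Single-concentration duplicate screen at 25 uM, then concentration-response for actives; displacement of specific radioligand from human NET in CHO membrane extracts, filter-based scintillation detection at 1 h relative to DMSO.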
# [8] = target: Norway rat Vesicular Monoamine Transporter (VMAT2), neurotransmitter transporter, Slc18a2 (gene 25549) (UniProt Q01827); test: NVS_TR_rVMAT2: NovaScreen (NVS) Transporter Assay for Norway rat Vesicular Monoamine Transporter (VMAT2), neurotransmitter transporter (AID 2283376);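 note: actives lower the bound radioligand signal below the DMSO level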
# Norway rat Vesicular Monoamine Transporter (VMAT2), neurotransmitter transporter, Slc18a2 (gene 25549), sequence (Q01827 whole entry, looked up): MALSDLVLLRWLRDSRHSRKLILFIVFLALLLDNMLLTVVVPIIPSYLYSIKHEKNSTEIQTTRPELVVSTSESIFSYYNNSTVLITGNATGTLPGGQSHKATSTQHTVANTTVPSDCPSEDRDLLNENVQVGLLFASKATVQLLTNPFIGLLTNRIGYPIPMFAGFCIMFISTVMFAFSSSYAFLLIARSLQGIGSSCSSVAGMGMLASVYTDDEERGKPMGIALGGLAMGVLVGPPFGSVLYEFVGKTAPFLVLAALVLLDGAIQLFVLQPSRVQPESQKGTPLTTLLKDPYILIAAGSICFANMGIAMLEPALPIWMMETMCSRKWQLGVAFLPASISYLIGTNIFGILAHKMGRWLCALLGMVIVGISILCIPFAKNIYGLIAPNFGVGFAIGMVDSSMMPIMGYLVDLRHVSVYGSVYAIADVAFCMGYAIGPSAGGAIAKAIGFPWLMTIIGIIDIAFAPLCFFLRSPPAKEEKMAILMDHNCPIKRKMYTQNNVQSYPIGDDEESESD
# In short: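 Using rat forebrain membranes, specific radioligand binding to VMAT2 was measured by filtration and scintillation counting after 1 hour. Chemicals screened at 25 uM in duplicate, actives retested in concentration series, DMSO baseline.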
# [9] = target: rat Serotonin Transporter (SERT), Slc6a4 (gene 25553) (UniProt P31652); test: NVS_TR_rSERT: NovaScreen (NVS) Transporter Assay for rat Serotonin Transporter (SERT) (AID 2283375)
# rat Serotonin Transporter (SERT), Slc6a4 (gene 25553), sequence (P31652 whole entry, looked up): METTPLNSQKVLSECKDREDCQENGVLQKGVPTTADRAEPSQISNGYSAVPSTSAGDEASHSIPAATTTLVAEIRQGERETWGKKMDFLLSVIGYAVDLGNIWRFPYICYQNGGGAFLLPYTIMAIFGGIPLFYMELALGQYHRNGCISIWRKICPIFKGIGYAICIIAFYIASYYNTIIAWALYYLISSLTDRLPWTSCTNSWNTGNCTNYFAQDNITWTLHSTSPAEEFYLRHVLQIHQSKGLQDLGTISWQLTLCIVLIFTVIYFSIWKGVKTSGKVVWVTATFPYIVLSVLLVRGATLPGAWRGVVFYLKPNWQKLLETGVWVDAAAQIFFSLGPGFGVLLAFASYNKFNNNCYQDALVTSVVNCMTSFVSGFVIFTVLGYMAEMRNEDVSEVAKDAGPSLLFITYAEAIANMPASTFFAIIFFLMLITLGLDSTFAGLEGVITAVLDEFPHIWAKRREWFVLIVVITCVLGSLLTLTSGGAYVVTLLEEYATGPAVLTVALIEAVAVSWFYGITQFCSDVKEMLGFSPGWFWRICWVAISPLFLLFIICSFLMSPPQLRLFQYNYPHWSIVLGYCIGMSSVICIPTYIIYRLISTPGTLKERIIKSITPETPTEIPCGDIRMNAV
# In short: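 Steps: rat forebrain membranes dosed with chemical (25 uM duplicate primary; concentration series for actives); 1 h incubation; labelled ligand bound, filtered, counted by scintillation. Activity scored as signal loss vs DMSO.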
# [10] = target: mouse Estrogen Receptor alpha (Era), Esr1 (gene 13982) (UniProt P19785); test: NVS_NR_mERa: NovaScreen (NVS) Nuclear Receptor Binding Assay for mouse Estrogen Receptor alpha (Era) (AID 2283378);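 note: hit means loss of bound radioligand signal relative to DMSO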
# In short: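 Test chemicals competed against a specific radioligand for binding to cell-free mouse Era. Duplicate wells at 25 uM were read 18 hours later by filter-based radiodetection, with loss of signal against DMSO scored as activity.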
compound,measurement,setting,value
O=S1OCC2C(CO1)C1(Cl)C(Cl)=C(Cl)C2(Cl)C1(Cl)Cl (centres undefined),AC50,[1],10.9 µM (active)
same,outcome,[2],inactive
same,outcome,[3],inactive
same,AC50,[4],39.2 µM (active)
C[C@H]1[C@H](c2ccc(Cl)cc2)SC(=O)N1C(=O)NC1CCCCC1,outcome,[5],inactive
same,outcome,[6],inactive
same,outcome,[2],inactive
same,outcome,[3],inactive
Oc1cc(Cl)ccc1Oc1ccc(Cl)cc1Cl,AC50,[1],21.3 µM (active) [middle of 4 runs]
same,AC50,[7],585 nM (active) [middle of 4 runs]
same,outcome,[6],inactive
same,AC50,[4],11.9 µM (active)
CC(C)OC(=O)Nc1cccc(Cl)c1,AC50,[1],16.3 µM (active)
same,AC50,[7],6.63 µM (active)
same,outcome,[6],inactive
same,outcome,[2],inactive
same,outcome,[3],inactive
same,AC50,[4],48.4 µM (active)
CC1(C)C(C=C(Cl)Cl)C1C(=O)OC(C#N)c1ccc(F)c(Oc2ccccc2)c1 (centres undefined),AC50,[1],2.03 µM (active)
same,outcome,[6],inactive
same,outcome,[2],inactive
same,outcome,[3],inactive
ClC1C(Cl)C(Cl)C(Cl)C(Cl)C1Cl (centres undefined),AC50,[1],5.04 µM (active) and 18.5 µM (active) and 14.4 µM (active)
same,outcome,[6],inactive
same,outcome,[4],inactive
CCC(C)(C)C(=O)OC1=C(c2ccc(Cl)cc2Cl)C(=O)OC12CCCCC2,outcome,[1],inactive
same,outcome,[5],inactive
same,outcome,[6],inactive
same,outcome,[2],inactive
same,outcome,[3],inactive
same,AC50,[4],47.5 µM (active)
N#CN,AC50,[7],13 µM (active)
same,outcome,[6],inactive
same,outcome,[2],inactive
same,outcome,[3],inactive
O=C(Nc1ccccc1)Nc1cnns1,AC50,[8],5.31 µM (active)
same,outcome,[6],inactive
same,outcome,[2],inactive
same,outcome,[3],inactive
Oc1ccc(Cl)cc1Cc1ccccc1,AC50,[1],3.69 µM (active) [middle of 8 runs]
same,outcome,[9],inactive
same,AC50,[8],13.8 µM (active)
same,outcome,[8],inactive
same,AC50,[7],3.98 µM (active) [middle of 6 runs]
same,outcome,[5],inactive
same,AC50,[6],12 µM (active)
CCN(CC)C(=O)SCc1ccc(Cl)cc1,AC50,[1],7.71 µM (active)
same,outcome,[2],inactive
same,outcome,[3],inactive
same,AC50,[4],40 µM (active)
O=C(O)CCCOc1ccc(Cl)cc1Cl,outcome,[5],inactive
same,outcome,[6],inactive
N#Cc1c(Cl)c(Cl)c(Cl)c(C#N)c1Cl,AC50,[9],8.2 µM (active)
same,AC50,[6],0.338 µM (active)
same,outcome,[2],inactive
same,outcome,[3],inactive
CCCN(CCOc1c(Cl)cc(Cl)cc1Cl)C(=O)n1ccnc1,AC50,[1],6.06 µM (active)
same,AC50,[9],3.82 µM (active)
same,AC50,[8],7.49 µM (active)
same,AC50,[7],5.14 µM (active)
same,outcome,[6],inactive
same,AC50,[4],11.7 µM (active)
CCCN(CCC)c1c([N+](=O)[O-])cc(C(F)(F)F)cc1[N+](=O)[O-],AC50,[1],25 µM (active)
same,outcome,[5],inactive
same,outcome,[2],inactive
same,outcome,[3],inactive
same,AC50,[4],30.7 µM (active)
CC[C@H](C)[C@H]1O[C@]2(C=C[C@@H]1C)C[C@@H]1C[C@@H](C/C=C(\C)[C@@H](O[C@H]3C[C@H](OC)[C@@H](O[C@H]4C[C@H](OC)[C@@H](O)[C@H](C)O4)[C@H](C)O3)[C@@H](C)/C=C/C=C3\CO[C@@H]4[C@H](O)C(C)=C[C@@H](C(=O)O1)[C@]34O)O2 (tested in a mixture with another compound),AC50,[1],11.3 µM (active)
same,AC50,[7],5.03 µM (active)
same,outcome,[2],inactive
same,outcome,[3],inactive
O=S(=O)(O)C(F)(F)C(F)(F)C(F)(F)C(F)(F)C(F)(F)C(F)(F)C(F)(F)C(F)(F)F,outcome,[7],inactive
C#CCN1C(=O)COc2cc(F)c(N3C(=O)C4=C(CCCC4)C3=O)cc21,outcome,[5],inactive
same,outcome,[6],inactive
same,outcome,[2],inactive
same,outcome,[3],inactive
CCC(C)Nc1c([N+](=O)[O-])cc(C(C)(C)C)cc1[N+](=O)[O-] (centres undefined),AC50,[1],8.98 µM (active)
same,AC50,[6],38.5 µM (active)
same,outcome,[2],inactive
same,AC50,[3],12.2 µM (active)
COP(=S)(OC)Oc1ccc([N+](=O)[O-])cc1,AC50,[1],25 µM (active)
same,AC50,[9],12.6 µM (active)
same,outcome,[10],inactive
same,outcome,[6],inactive
same,outcome,[2],inactive
same,outcome,[3],inactive
same,AC50,[4],36.8 µM (active)
COP(=S)(OC)Oc1ccc(SC)c(C)c1,AC50,[1],7.96 µM (active)
same,outcome,[6],inactive
same,outcome,[2],inactive
same,outcome,[3],inactive
CC(C)N(C(=O)COc1nnc(C(F)(F)F)s1)c1ccc(F)cc1,AC50,[1],13.6 µM (active)
same,AC50,[9],8.58 µM (active)
same,outcome,[6],inactive
same,outcome,[2],inactive
same,outcome,[3],inactive
same,outcome,[4],inactive
COc1nn(CSP(=S)(OC)OC)c(=O)s1,outcome,[6],inactive
same,outcome,[2],inactive
same,outcome,[3],inactive
same,outcome,[4],inactive
O=C(NC(=O)c1c(F)cccc1F)Nc1ccc(OC(F)(F)C(F)OC(F)(F)F)c(Cl)c1 (centres undefined),outcome,[6],inactive
same,outcome,[2],inactive
same,outcome,[3],inactive
O=C1c2ccccc2C(=O)N1SC(Cl)(Cl)Cl,outcome,[6],inactive
same,outcome,[2],inactive
same,outcome,[3],inactive
OCCOc1ccccc1,outcome,[6],inactive
same,outcome,[2],inactive
same,outcome,[3],inactive
same,outcome,[4],inactive
Clc1ccccc1-c1nnc(-c2ccccc2Cl)nn1,outcome,[6],inactive
same,outcome,[2],inactive
same,outcome,[3],inactive
Cc1[nH]c(=O)n(C(C)(C)C)c(=O)c1Cl,outcome,[5],inactive
same,outcome,[2],inactive
same,outcome,[3],inactive
same,outcome,[4],inactive
O=C(O)C(F)(F)C(F)(F)C(F)(F)C(F)(F)C(F)(F)C(F)(F)C(F)(F)F,outcome,[6],inactive
CNC(=O)Oc1ccccc1OC(C)C,outcome,[6],inactive
same,outcome,[2],inactive
same,outcome,[3],inactive
CC1(c2ccc(Oc3ccccc3)cc2)OC(=O)N(Nc2ccccc2)C1=O (centres undefined),outcome,[6],inactive
same,outcome,[2],inactive
same,outcome,[3],inactive
same,AC50,[4],1.94 µM (active)
CNC(=O)CSP(=S)(OC)OC,outcome,[6],inactive
same,outcome,[2],inactive
same,outcome,[3],inactive
COP(=O)(OC)OC=C(Cl)Cl,outcome,[6],inactive
same,outcome,[2],inactive
same,outcome,[3],inactive
CCc1ccc(C(=O)NN(C(=O)c2cc(C)cc(C)c2)C(C)(C)C)cc1,outcome,[6],inactive
same,outcome,[2],inactive
same,outcome,[3],inactive
same,outcome,[4],inactive
CCC(C)(NC(=O)c1cc(Cl)c(C)c(Cl)c1)C(=O)CCl (centres undefined),outcome,[6],inactive
same,AC50,[2],13.6 µM (active)
same,AC50,[3],45 µM (active)
O=[N+]([O-])/N=C1\NCCN1Cc1ccc(Cl)nc1,outcome,[5],inactive
same,outcome,[6],inactive
same,outcome,[2],inactive
same,outcome,[3],inactive
same,outcome,[4],inactive
CNC(=O)Oc1cccc(N=CN(C)C)c1,outcome,[6],inactive
same,outcome,[2],inactive
same,outcome,[3],inactive
same,outcome,[4],inactive
CNC(=O)/C=C(\C)OP(=O)(OC)OC,outcome,[6],inactive
same,outcome,[2],inactive
same,outcome,[3],inactive
CCOC1Oc2ccc(OS(C)(=O)=O)cc2C1(C)C (centres undefined),outcome,[5],inactive
same,outcome,[6],inactive
same,AC50,[2],55.4 µM (active)
same,AC50,[3],53.4 µM (active)
O=[N+]([O-])c1c(Cl)c(Cl)c(Cl)c(Cl)c1Cl,outcome,[6],inactive
same,outcome,[2],inactive
same,outcome,[3],inactive
CC(C)(C)C(O)/C(=C\c1ccc(Cl)cc1Cl)n1cncn1 (centres undefined),outcome,[6],inactive
same,AC50,[2],86.7 µM (active)
same,AC50,[3],93.6 µM (active)
CCOCN(C(=O)CCl)c1c(C)cccc1CC,outcome,[6],inactive
same,outcome,[2],inactive
same,outcome,[3],inactive
CN1CSC(=S)N(C)C1,outcome,[6],inactive
same,outcome,[2],inactive
same,outcome,[3],inactive
same,outcome,[4],inactive
CC(C)(C)C(O)C(Oc1ccc(Cl)cc1)n1cncn1 (centres undefined),AC50,[6],55.6 µM (active)
